Inconclusive results are not listed. Activity calls are given as the source filed them. The call rests on the fitted dose curve; in most records, active means well fitted curve in the direction sought with a large enough effect; inconclusive means small, poorly fitted or top-dose-only effect, or another doubt; inactive means no such curve, though single readings can be large or run the other way.
Biological target: Pyruvate kinase PKLR (Homo sapiens) (UniProt P30613)
Test: Confirmation Concentration-Response Assay for Activators of Human Reticulocyte Pyruvate Kinase
Conditions: purified hPK-R, Kinase-Glo ATP luminescence, 1 h; series mostly up to 57.5 µM
Description: Confirmatory assay NIH Chemical Genomics Center [NCGC] Wael M. Rabeh, Lyudmila Nedyalkova and Hee-Wan Park [Structural Genomics Consortium, 100 College St. Toronto, Ontario, Canada] NCGC Assay Overview: Human pyruvate kinase reticulocyte (hPK-R) enzyme was supplied as a highly purified (>95% pure) preparation from Structural Genomics Consortium in Toronto (Ontario, Canada) and assayed for its ability to generate ATP from ADP using phosphoenolpyruvate (PEP) as a substrate. ATP generation was detected in a coupled reaction by luciferase-mediated luminescence, an ATP-dependent process. Pyruvate kinase substrates, PEP and ADP, were present in the assay at Km and approximately 10-fold below Km respectively. The enzyme was assayed at an intermediate level of activity to screen for both inhibitors and activators.
NCGC Assay Protocol Summary for R-isoform Three uL of substrate mix (at r.t.) in assay buffer (50 mM Imidazole pH7.2, 50 mM KCl, 7 mM MgCl2, 0.01% Tween 20, 0.05% BSA) was dispensed into white solid bottom 1,536 well microtiter plates so that the final concentrations of substrates in the assay were 0.1 mM ADP and 0.5 mM PEP. 23 nL of compound were delivered by a pin tool and 1 uL of enzyme mix (final concentration of 0.1 nM) in assay buffer (4 degree Celsius) was added. Plates were incubated at room temperature for 1 hour. Two uL of detection mix (Kinase-Glo, Promega; at 4 degree Celsius protected from light) was added and luminescence read by a ViewLux (Perkin Elmer) at 1 second exposure/plate. Data were normalized to the uninhibited (row 31). Additionally, a no enzyme and 5-fold enzyme control was dispensed in row 32, split equally between the two conditions.

Chain of Pyruvate kinase PKLR (Homo sapiens) (P30613 whole entry, looked up): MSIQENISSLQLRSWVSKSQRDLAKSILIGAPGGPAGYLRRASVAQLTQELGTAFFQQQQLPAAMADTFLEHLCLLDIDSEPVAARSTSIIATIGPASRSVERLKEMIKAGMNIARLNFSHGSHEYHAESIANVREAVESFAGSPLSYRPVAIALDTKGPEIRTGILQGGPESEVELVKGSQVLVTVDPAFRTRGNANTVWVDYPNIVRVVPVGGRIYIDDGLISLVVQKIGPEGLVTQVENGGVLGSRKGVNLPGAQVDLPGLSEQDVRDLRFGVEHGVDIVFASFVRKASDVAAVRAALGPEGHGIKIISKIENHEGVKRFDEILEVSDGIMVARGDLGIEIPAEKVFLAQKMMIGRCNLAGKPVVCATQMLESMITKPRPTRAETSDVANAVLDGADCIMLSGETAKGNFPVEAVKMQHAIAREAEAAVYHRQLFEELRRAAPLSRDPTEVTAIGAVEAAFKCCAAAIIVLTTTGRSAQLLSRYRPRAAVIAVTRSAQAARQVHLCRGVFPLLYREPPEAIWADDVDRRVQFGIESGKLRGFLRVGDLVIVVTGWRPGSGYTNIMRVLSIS

Potency, inactive:
O=S(=O)(NCCNS(=O)(=O)c1c(F)cccc1F)c1ccc2c(c1)OCCO2, Cc1cc2c(s1)c1cnn(Cc3ccc(C(C)C)cc3)c(=O)c1n2C, CCCCCn1ncc2c3sc(C)cc3n(C)c2c1=O, CC1(C)CCc2cc(S(=O)(=O)N3CCN(S(=O)(=O)c4c(F)cccc4F)CC3)ccc2O1, O=C(CN1C(=O)N/C(=C\c2cccn2-c2cccc(C(=O)O)c2)C1=O)Nc1ccccc1F, Cc1cc2c(s1)c1cnn(Cc3ccc(C)c(F)c3F)c(=O)c1n2C, COc1ccc(Cn2ncc3c4sc(C)cc4n(C)c3c2=O)cc1, Cc1cc2c(s1)c1cnn(Cc3ccc(F)c(F)c3F)c(=O)c1n2C, O=S(=O)(NCCCCCNS(=O)(=O)c1c(F)cccc1F)c1ccc2c(c1)OCCO2, Cc1cc2c(s1)c1cnn(Cc3ccc(S(C)(=O)=O)cc3)c(=O)c1n2C, Cn1c2ccsc2c2ncn(Cc3ccccc3F)c(=O)c21, CCn1c2cc(C)sc2c2cnn(Cc3ccccc3F)c(=O)c21, O=S(=O)(c1ccc2c(c1)OCCO2)N1CCN(S(=O)(=O)c2ccc3c(c2)OCCO3)CC1, Cc1cc2c(s1)c1cnn(Cc3ccccc3F)c(=O)c1n2C(C)C, Cc1cc2c(s1)c1cnn(Cc3cccc(F)c3F)c(=O)c1n2C, CC(=O)Nc1cc2c(s1)c1cnn(Cc3ccccc3F)c(=O)c1n2C, CC(=O)c1cc2c(s1)c1cnn(Cc3ccccc3F)c(=O)c1n2C, Cc1ccc(Cn2ncc3c4sc(C)cc4n(C)c3c2=O)cc1, CC(C)c1cc2c(s1)c1cnn(Cc3ccccc3F)c(=O)c1n2C, Cn1c2cc(C#N)sc2c2cnn(Cc3ccccc3F)c(=O)c21, Cc1cc2c(s1)c1cnn(Cc3ccc(C(F)(F)F)cc3)c(=O)c1n2C, O=S(=O)(c1ccc(Cl)cc1)N1CCN(S(=O)(=O)c2ccc3c(c2)OCCO3)CC1, Cc1cc2c(s1)c1c(C)nn(Cc3ccccc3F)c(=O)c1n2C

Source: PubChem BioAssay AID1782 (National Center for Advancing Translational Sciences (NCATS), 2009)
